# Assay results published in PubChem BioAssay AID1159580 (chemical genetic matrix, 2015).
# Several values for one entry are separate records, joined by “and”; a condition that tells them apart may be missing. Equal entries are not always repeated. About 2,000 (36%) of roughly 5,500 compounds were called active. Inconclusive results (about 18%) are left out. Cut-off read from the data, not from the text of the source: active = normalized growth mostly below about 0.91 (no sharp cut-off); inconclusive = no clear call, values can overlap the other calls; inactive = mostly above about 0.92. The list shows a part of the results.
# Test: chemical genetic growth profiling, strain panel (AID 1159580);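 note: tested at 20 µM; growth read once vehicle control cultures reached saturation at 30 °C; 1 = growth at the plate median or of vehicle wells; lower values mean less growth of the strain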
# Conditions: S. cerevisiae deletion strains, growth OD
smiles,measurement,setting,value
CN1CCc2cccc3c2C1Cc1ccc(O)c(O)c1-3 (stereo not drawn),normalized growth,"locus YAL013W, strain DEP1, stronger effect = lower value",1.01 (inactive)
same,normalized growth,"locus YAL021C, strain ccr4, stronger effect = lower value",0.83 (active)
same,normalized growth,"locus YAL026C, strain drs2, stronger effect = lower value",0.862 (active)
same,normalized growth,"locus YAL030W, strain snc1, stronger effect = lower value",0.866 (active)
same,normalized growth,"locus YAL040C, strain CLN3, stronger effect = lower value",0.989 (inactive)
same,normalized growth,"locus YBL061C, strain skt5, stronger effect = lower value",0.865 (active)
same,normalized growth,"locus YBR009C, strain hhf1, stronger effect = lower value",0.929 (inactive)
same,normalized growth,"locus YBR021W, strain FUR4, stronger effect = lower value",1.01 (inactive)
same,normalized growth,"locus YBR023C, strain chs3, stronger effect = lower value",0.85 (active)
same,normalized growth,"locus YBR171W, strain sec66, stronger effect = lower value",0.949 (inactive)
same,normalized growth,"locus YBR229C, strain ROT2, stronger effect = lower value",1.01 (inactive)
same,normalized growth,"locus YBR231C, strain swc5, stronger effect = lower value",0.785 (active)
same,normalized growth,"locus YBR279W, strain paf1, stronger effect = lower value",0.924 (active)
same,normalized growth,"locus YCL011C, strain gbp2, stronger effect = lower value",0.883 (active)
same,normalized growth,"locus YCL016C, strain dcc1, stronger effect = lower value",0.925 (inactive)
same,normalized growth,"locus YCL029C, strain bik1, stronger effect = lower value",0.995 (inactive)
same,normalized growth,"locus YCL061C, strain MRC1 (second series), stronger effect = lower value",0.611 (active)
same,normalized growth,"locus YCL069W, strain vba3, stronger effect = lower value",0.978 (inactive)
same,normalized growth,"locus YCR088W, strain abp1, stronger effect = lower value",0.986 (inactive)
same,normalized growth,"locus YDL005C, strain med2, stronger effect = lower value",1.02 (inactive)
same,normalized growth,"locus YDL035C, strain GPR1, stronger effect = lower value",1.04 (inactive)
same,normalized growth,"locus YDL040C, strain nat1, stronger effect = lower value",0.977 (inactive)
same,normalized growth,"locus YDL074C, strain BRE1, stronger effect = lower value",1.01 (inactive)
same,normalized growth,"locus YDL101C, strain DUN1, stronger effect = lower value",1.01 (inactive)
same,normalized growth,"locus YDL134C, strain PPH21, stronger effect = lower value",1.03 (inactive)
same,normalized growth,"locus YDL185W, strain tfp1, stronger effect = lower value",1 (inactive)
same,normalized growth,"locus YDL192W, strain arf1, stronger effect = lower value",0.997 (inactive)
same,normalized growth,"locus YDR001C, strain nth1, stronger effect = lower value",1.01 (inactive)
same,normalized growth,"locus YDR069C, strain doa4, stronger effect = lower value",0.573 (active)
same,normalized growth,"locus YDR101C, strain arx1, stronger effect = lower value",0.973 (inactive)
same,normalized growth,"locus YDR137W, strain rgp1, stronger effect = lower value",0.996 (inactive)
same,normalized growth,"locus YDR159W, strain sac3, stronger effect = lower value",0.987 (inactive)
same,normalized growth,"locus YDR162C, strain NBP2, stronger effect = lower value",1.03 (inactive)
same,normalized growth,"locus YDR195W, strain ref2",1.02 (inactive)
same,normalized growth,"locus YDR297W, strain sur2, stronger effect = lower value",0.88 (active)
same,normalized growth,"locus YDR318W, strain mcm21, stronger effect = lower value",0.992 (inactive)
same,normalized growth,"locus YDR334W, strain swr1, stronger effect = lower value",0.873 (active)
same,normalized growth,"locus YDR335W, strain msn5, stronger effect = lower value",0.923 (inactive)
same,normalized growth,"locus YDR363W, strain ESC2, stronger effect = lower value",0.823 (active)
same,normalized growth,"locus YDR388W, stronger effect = lower value",0.993 (inactive)
same,normalized growth,"locus YDR392W, strain spt3, stronger effect = lower value",0.534 (active)
same,normalized growth,"locus YDR502C, strain sam2, stronger effect = lower value",0.999 (inactive)
same,normalized growth,"locus YEL003W, strain gim4, stronger effect = lower value",0.942 (inactive)
same,normalized growth,"locus YEL037C, strain rad23, stronger effect = lower value",0.962 (inactive)
same,normalized growth,"locus YEL061C, strain CIN8 (second series), stronger effect = lower value",0.971 (inactive)
same,normalized growth,"locus YEL061C, strain CIN8, stronger effect = lower value",1.01 (inactive)
same,normalized growth,"locus YER002W, strain NOP16, stronger effect = lower value",0.982 (inactive)
same,normalized growth,"locus YER015W, strain faa2, stronger effect = lower value",0.784 (active)
same,normalized growth,"locus YER016W, strain bim1, stronger effect = lower value",0.979 (inactive)
same,normalized growth,"locus YER110C, stronger effect = lower value",0.985 (inactive)
same,normalized growth,"locus YER111C, strain swi4, stronger effect = lower value",0.996 (inactive)
same,normalized growth,"locus YER155C, strain BEM2 (second series), stronger effect = lower value",0.861 (active)
same,normalized growth,"locus YER155C, strain BEM2, stronger effect = lower value",1 (inactive)
same,normalized growth,"locus YER167W, strain BCK2, stronger effect = lower value",1.03 (inactive)
same,normalized growth,"locus YFR010W, strain ubp6, stronger effect = lower value",0.882 (active)
same,normalized growth,"locus YGL078C, strain dbp3, stronger effect = lower value",0.983 (inactive)
same,normalized growth,"locus YGL086W, strain mad1, stronger effect = lower value",1 (inactive)
same,normalized growth,"locus YGL167C, strain pmr1, stronger effect = lower value",0.985 (inactive)
same,normalized growth,"locus YGL173C, strain kem1, stronger effect = lower value",0.725 (active)
same,normalized growth,"locus YGL227W, strain vid30, stronger effect = lower value",1.02 (inactive)
same,normalized growth,"locus YGL240W, strain doc1, stronger effect = lower value",0.929 (inactive)
same,normalized growth,"locus YGL248W, strain PDE1, stronger effect = lower value",1.01 (inactive)
same,normalized growth,"locus YGL253W, strain hxk2, stronger effect = lower value",0.969 (inactive)
same,normalized growth,"locus YGR135W, strain pre9, stronger effect = lower value",1 (inactive)
same,normalized growth,"locus YGR229C, strain SMI1, stronger effect = lower value",1.02 (inactive)
same,normalized growth,"locus YGR252W, strain gcn5, stronger effect = lower value",1.01 (inactive)
same,normalized growth,"locus YHR013C, strain ard1, stronger effect = lower value",0.818 (active)
same,normalized growth,"locus YHR027C, strain rpn1, stronger effect = lower value",0.826 (active)
same,normalized growth,"locus YHR030C, strain SLT2, stronger effect = lower value",1.01 (inactive) and 1.02 (inactive)
same,normalized growth,"locus YHR079C, strain IRE1 (second series), stronger effect = lower value",0.994 (inactive)
same,normalized growth,"locus YHR079C, strain IRE1, stronger effect = lower value",1.05 (inactive)
same,normalized growth,"locus YHR094C, strain hxt1, stronger effect = lower value",0.99 (inactive)
same,normalized growth,"locus YHR129C, strain ARP1, stronger effect = lower value",1.01 (inactive)
same,normalized growth,"locus YHR142W, strain chs7, stronger effect = lower value",0.867 (active)
same,normalized growth,"locus YHR200W, strain rpn10, stronger effect = lower value",0.997 (inactive)
same,normalized growth,"locus YIL066C, strain RNR3, stronger effect = lower value",1.03 (inactive)
same,normalized growth,"locus YIL073C, strain SPO22, stronger effect = lower value",1.03 (inactive)
same,normalized growth,"locus YIL125W, strain kgd1, stronger effect = lower value",0.989 (inactive)
same,normalized growth,"locus YIR030C, strain dcg1, stronger effect = lower value",1 (inactive)
same,normalized growth,"locus YJL092W, strain hpr5, stronger effect = lower value",0.979 (inactive)
same,normalized growth,"locus YJL095W, strain BCK1 (second series), stronger effect = lower value",0.906 (active)
same,normalized growth,"locus YJL095W, strain BCK1, stronger effect = lower value",0.998 (inactive) and 1.04 (inactive)
same,normalized growth,"locus YJL115W, strain asf1, stronger effect = lower value",0.999 (inactive)
same,normalized growth,"locus YJL129C, strain trk1, stronger effect = lower value",1.07 (inactive)
same,normalized growth,"locus YJL134W, strain LCB3, stronger effect = lower value",1 (inactive)
same,normalized growth,"locus YJL154C, strain vps35, stronger effect = lower value",1.01 (inactive)
same,normalized growth,"locus YJL164C, strain tpk1, stronger effect = lower value",0.874 (active)
same,normalized growth,"locus YJL166W, strain qcr8, stronger effect = lower value",0.742 (active)
same,normalized growth,"locus YJL168C, strain set2, stronger effect = lower value",0.989 (inactive)
same,normalized growth,"locus YJL187C, strain SWE1 (second series), stronger effect = lower value",1.01 (inactive)
same,normalized growth,"locus YJL187C, strain SWE1, stronger effect = lower value",0.887 (active)
same,normalized growth,"locus YJR043C, strain POL32, stronger effect = lower value",1.03 (inactive)
same,normalized growth,"locus YJR066W, strain TOR1, stronger effect = lower value",0.989 (inactive)
